Sm TGR block – qHTS Assay for the Inhibitors of Schistosoma Mansoni Peroxiredoxins | 360,000 tested, 3% active | Schistosoma mansoni thioredoxin glutathione reductase (TGR), Q962Y6 | purified TGR, DTNB reduction, TNB absorbance 405 nm | Potency, µM (titrated, usually from 114 µM), hits mostly inhibitors | AID 485364, 2010; also: nearly all actives have a fitted effect of over 60% in size
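Kinetic colorimetric format: TGR-catalysed, NADPH-driven DTNB reduction monitored via TNB absorbance. Enzyme dispensed at 20 nM; compound exposure 15 min at room temperature before reaction start.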
Pf growth 96h – Primary qHTS for delayed death inhibitors of the malarial parasite plastid, 96 hour incubation. 320,000 tested, 6.9% active. P. falciparum luciferase reporter growth, 96 h. Potency, µM (series often up to 28.7 µM), usual class: inhibitors
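Infected RBCs, 2% Hct / 0.05% parasitemia final; luciferase-reporter P. falciparum; cpd 96 h, 37 C, 5% CO2; luciferase detection reagent; luminescence.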
Shiga toxin inh – A qHTS for Small Molecule Inhibitors of Shiga Toxin. inhibition, % at 38.7 µM. 290,000 tested, 9.2% active. Vero cells, Shiga toxin protein synthesis inhibition reporter. AID 2315, 2010; in the data active = inhibition mostly above about 28%, no sharp cut-off; inactive = mostly below about 43%
Pf growth 48h – Primary qHTS for delayed death inhibitors of the malarial parasite plastid, 48 hour incubation; P. falciparum luciferase growth in erythrocytes, 48 h; Potency, µM (series often up to 28.7 µM), hits mostly inhibitors; 310,000 tested, 5.9% active; AID 504832, 2011
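Compounds are pin-transferred into medium, infected erythrocytes (2% hematocrit, 0.1% parasitemia final) are added, and plates sit one parasite generation at 37 C in 5% CO2. Detection reagent is then added and luminescence measured.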
NS1 inh – qHTS Assay for Inhibitors of Influenza NS1 Protein Function | Potency, µM (series often up to 46.1 µM) | 270,000 tested, 0.4% active | AID 2326, 2010; calls by dose curve; also: actives are rising curves; nearly all actives have a fitted effect of over 50% in size
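A cell-based growth assay was used: compounds that relieve NS1-induced slow growth of budding yeast raise OD600. Assay medium was yeast nitrogen base with ammonium sulphate and -URA supplement, pH 6.0, with 2% galactose.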
CHX counter – Cycloheximide Counterscreen for Small Molecule Inhibitors of Shiga Toxin; cell reporter, cycloheximide protein synthesis inhibition counterscreen; max response, %; 300,000 tested, 12% active; AID 2314, 2010; in the data active = max response mostly above about 13%, no sharp cut-off; inactive = mostly below about 14%; also: read at 38.3 µM for the half of the compounds with a filed dose
Hits are given with their value. In the library only some 21% were active in any assay of this set; here they are far more common. Unless noted, calls follow the shape of the dose curve; as a rule, active = well fitted curve in the direction sought with a large enough effect; inconclusive = small, poorly fitted or top-dose-only effect, or another doubt; inactive = no such curve, though single readings can be large; an effect the other way counts as inactive or inconclusive.

Results for O=C1C=C(c2ccccc2)C[C@H](c2cccs2)[C@H]1n1nnc([N+](=O)[O-])n1 ?
Sm TGR block: inactive; Pf growth 96h: 8.3µM; Shiga toxin inh: inactive; Pf growth 48h: 1.9µM; NS1 inh: inactive; CHX counter: inactive

Results for Brc1ccc(OCCOc2cccc3cccnc23)cc1 ?
Sm TGR block: inactive; Pf growth 96h: inactive; Shiga toxin inh: inactive; Pf growth 48h: inactive; NS1 inh: inactive; CHX counter: inactive

How did CCn1ccnc1CN(C)Cc1nc(-c2ccccc2)no1 do in these assays?
Sm TGR block: inactive; Pf growth 96h: inconclusive; Shiga toxin inh: 55; Pf growth 48h: inactive; NS1 inh: inactive; CHX counter: 35

What do the screens show for `O=C(N/N=C/c1ccc(OCc2ccccc2)cc1)c1ccco1`?
Sm TGR block: inactive; Pf growth 96h: 3.7µM; Shiga toxin inh: 55; Pf growth 48h: 1.9µM; NS1 inh: inactive; CHX counter: 36

What do the screens show for `N=C(N)SCCc1ccc(CCSC(=N)N)cc1`?
NS1 inh: inactive

How did COc1ccc(C)cc1N(CC(=O)Nc1ccc2c(c1)OCCO2)S(C)(=O)=O do in these assays?
Pf growth 96h: inactive; Shiga toxin inh: inactive; Pf growth 48h: inactive; NS1 inh: inactive; CHX counter: inactive

Results for Cc1nnc(SCC(=O)c2ccc(S(=O)(=O)N3CCOCC3)cc2)n1-c1ccccc1 ?
Sm TGR block: inconclusive; Pf growth 96h: inactive; Shiga toxin inh: inactive; Pf growth 48h: inconclusive; NS1 inh: inactive; CHX counter: inactive

How did CCN(CC)CCNc1nc(-n2nc(C)cc2C)nc2sc3c(c12)CC(C)(C)OC3 do in these assays?
Sm TGR block: inactive; Pf growth 96h: inconclusive; Shiga toxin inh: inactive; Pf growth 48h: inconclusive; NS1 inh: inactive; CHX counter: 12

How did Cc1ccc([N+](=O)[O-])c2c1C(N1CCCC1)C(C)(C)O2 (centres undefined) do in these assays?
Sm TGR block: 56µM; Pf growth 96h: inconclusive; Shiga toxin inh: inactive; Pf growth 48h: inconclusive; CHX counter: inactive

Results for O=C(CN1CCOCC1)Nc1ccc([N+](=O)[O-])cc1Br ?
Sm TGR block: inactive; Pf growth 96h: inactive; Shiga toxin inh: inactive; Pf growth 48h: inconclusive; NS1 inh: inactive; CHX counter: inactive

How did O=C(NCc1ccco1)C12CC3CC(CC(C3)C1)C2 do in these assays?
Sm TGR block: inactive; Pf growth 96h: inactive; Shiga toxin inh: inactive; Pf growth 48h: inconclusive; NS1 inh: inactive; CHX counter: inactive

How did CCC1CSC(Nc2ccc(C(=O)/C=C/c3ccc(OC)c(OC)c3)cc2)=N1 (centres undefined) do in these assays?
Sm TGR block: inactive; Pf growth 96h: inconclusive; Shiga toxin inh: 27.7; Pf growth 48h: inconclusive; NS1 inh: inactive; CHX counter: inactive

What do the screens show for `COc1cccc(C2=Nn3c(nnc3-c3cccc(OC)c3OC)SC2)c1`?
Shiga toxin inh: inactive; CHX counter: inactive

Results for CN(CC(=O)Nc1ccc(S(N)(=O)=O)cc1)c1ccccc1 ?
Sm TGR block: inactive; Pf growth 96h: inactive; Shiga toxin inh: inactive; NS1 inh: inactive; CHX counter: inactive

What do the screens show for `Cn1c(-c2c(N)n(-c3ccccc3)c3nc4ccccc4nc23)nc2ccccc21`?
Sm TGR block: inactive; Pf growth 96h: 6.6µM; Shiga toxin inh: inactive; Pf growth 48h: 9.3µM; NS1 inh: inactive; CHX counter: inactive

What do the screens show for `COc1cc(/C=C2/C(=O)N(c3ccc(C)c(C)c3)N=C2C)cc([N+](=O)[O-])c1O`?
Sm TGR block: inactive; Pf growth 96h: inconclusive; Pf growth 48h: inactive; NS1 inh: inactive; CHX counter: inactive

Results for O=C(NCc1ccc(S(=O)(=O)Nc2ccccc2Cl)s1)c1ccccc1 ?
Sm TGR block: inactive; Pf growth 96h: inactive; Shiga toxin inh: inactive; Pf growth 48h: inactive; NS1 inh: inactive; CHX counter: inactive

What do the screens show for `Cc1ccc(S(=O)(=O)N(C)c2ccc(OCC(=O)NCC3(N(C)C)CCCCC3)cc2)cc1`?
Sm TGR block: inactive; Pf growth 96h: 9.3µM; Pf growth 48h: 9.3µM

Results for CCSC(C)CC1C/C(=N/O)c2c(CC)noc2C1 (centres undefined) ?
Sm TGR block: inactive; Pf growth 96h: inactive; Shiga toxin inh: inactive; Pf growth 48h: 15µM; NS1 inh: inactive; CHX counter: inactive

What do the screens show for `CN(C)N1C(=O)CC(N2CCCCC2)C1=O` (centres undefined)?
Sm TGR block: inconclusive; Pf growth 96h: inactive; Shiga toxin inh: inactive; Pf growth 48h: inactive; CHX counter: inactive

What do the screens show for `CCOc1ccc(Br)cc1C1=CC(=O)C[C@H](c2ccc(OC)cc2)C1`?
Sm TGR block: inactive; Pf growth 96h: inconclusive; Pf growth 48h: inconclusive

What do the screens show for `COc1ccc(S(=O)(=O)c2cnc3cc(OC)c(OC)cc3c2N2CCCC(C)C2)cc1` (centres undefined)?
Sm TGR block: inactive

How did N#CC1=C2SCN(C3CCCCC3)CN2C(=O)CC1c1ccc(F)cc1 (centres undefined) do in these assays?
Sm TGR block: 3.5µM

What do the screens show for `Cc1ccc(OCCn2cc(Br)c(=O)[nH]c2=O)cc1`?
Sm TGR block: inactive; Pf growth 96h: 9.28µM; Shiga toxin inh: inactive; Pf growth 48h: inactive; NS1 inh: inactive; CHX counter: inactive

How did Cc1ccc(S(=O)(=O)N2CCC(C(=O)N3CCC3)CC2)cc1 do in these assays?
Sm TGR block: inactive; Pf growth 96h: inconclusive; Shiga toxin inh: 67; Pf growth 48h: inactive; NS1 inh: inactive; CHX counter: 45

What do the screens show for `CC(C)(C)n1cnc2cc(NS(=O)(=O)c3ccccc3)ccc21`?
Sm TGR block: inactive; Pf growth 96h: inactive; Shiga toxin inh: inactive; Pf growth 48h: inconclusive; NS1 inh: inactive; CHX counter: 18.2

How did COCC(=O)N1CCC(Oc2ccc(C(=O)N3CCN(C)C[C@@H]3C(C)C)cc2)CC1 do in these assays?
Sm TGR block: inactive; Pf growth 96h: inactive; Shiga toxin inh: inactive; Pf growth 48h: inactive; NS1 inh: inactive; CHX counter: inactive

How did O=C1CCCN1CCCNCC(=O)N1c2ccccc2Sc2ccccc21 do in these assays?
Sm TGR block: inactive; Shiga toxin inh: inactive; Pf growth 48h: inactive; NS1 inh: inactive; CHX counter: inactive

How did O=C(Nc1ccc(NC(=O)c2ccccc2Br)cc1)c1ccccc1 do in these assays?
Sm TGR block: inactive; Pf growth 96h: inactive; Shiga toxin inh: inactive; Pf growth 48h: inactive; NS1 inh: inactive; CHX counter: inactive

Results for CCc1ccccc1Nc1nc(N)nc(COC(=O)C2CCN(C(=O)c3ccc(F)cc3)CC2)n1 ?
Sm TGR block: inactive; Pf growth 96h: inconclusive; Pf growth 48h: 12µM

Compound activity as filed in PubChem BioAssay.
